Bioassay records as filed in PubChem BioAssay.
Hits are enriched below; roughly 1.6% of the tested compounds scored in any of these assays.
KCNQ2 inh – inhibitors of rat KCNQ2 potassium channel; CHO-K1 KCNQ2, FluxOR thallium flux, 20 min; stronger effect = lower value; AID 2156; O88943; 310,000 tested, 1.1% active; B-score at 10 µM;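 active = fluorescence ratio B-score at most minus 3 library SDs, with starting brightness B-score within 2 library SDs, cut at about -5.5 in these data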
KCNQ2 pot – enhances the rat KCNQ2 potassium channel. AID 2239. 310,000 tested, 0.54% active. B-score at 10 µM. CHO-K1 KCNQ2, FluxOR thallium flux fluorescence; stronger effect = higher value. O88943;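 active = fluorescence ratio B-score at least 3 SD of library B-scores, with initial fluorescence B-score within 3 of them, cut at about 5.3 in these data; same plate scores as AID 2156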;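 also: B-score of peak minus minimum over baseline fluorescence ratio after K+ and Tl+ stimulus; positive B-score means potentiation of KCNQ2 with more thallium influx and brighter signal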
Kir21 conf inh – confirmation of mouse Kir2.1 potassium channel inhibitors | shares compounds with KCNQ2 pot | Kir2.1-expressing cells, FluxOR thallium flux fluorescence; stronger effect = lower value | Tl flux remaining, % of negative control (stronger effect = lower value), % at 10 µM | 2,300 tested, 41% active | AID 2032;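 active = Primary-screen hit whose thallium flux fell at least 3 control SD below untreated wells in both duplicates, with normal baseline fluorescence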;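 also: 0% = blank wells without stimulus and 100% = stimulated no-compound controls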
Target sequence (P35561 whole entry, looked up): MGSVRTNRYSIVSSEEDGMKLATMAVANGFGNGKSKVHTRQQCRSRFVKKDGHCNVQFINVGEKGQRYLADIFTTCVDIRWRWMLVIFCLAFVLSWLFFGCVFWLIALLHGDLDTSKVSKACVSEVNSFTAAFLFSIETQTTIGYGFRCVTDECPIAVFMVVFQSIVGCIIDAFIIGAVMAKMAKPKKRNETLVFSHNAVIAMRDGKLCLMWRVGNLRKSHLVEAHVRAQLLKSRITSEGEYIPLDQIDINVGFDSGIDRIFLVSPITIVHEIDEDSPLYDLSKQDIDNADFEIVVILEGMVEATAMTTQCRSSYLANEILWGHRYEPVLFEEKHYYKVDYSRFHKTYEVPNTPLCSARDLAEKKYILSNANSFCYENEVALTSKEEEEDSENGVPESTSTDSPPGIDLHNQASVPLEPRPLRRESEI
HEK293 Tl flux – parental HEK293 activity in Kir2.1 inhibitor counter-screen | shares compounds with KCNQ2 pot | parental HEK293 cells, FluxOR thallium flux fluorescence; 0% = unstimulated blank wells | FluxOR signal as % of negative control (100 = no effect), % at 10 µM | 2,300 tested, 19% active | AID 2105;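 active = dye signal at least 3 control SD above or below untreated wells in both duplicates, raw fluorescence within 3, either direction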;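 also: percent is based on the flux ratio of peak minus minimum fluorescence over baseline F0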
CHO-K1 ctr – alters thallium flux in parental CHO-K1 cells, KCNQ2 counter-screen | AID 2282 | shares compounds with KCNQ2 pot | FluxOR thallium flux fluorescence; zero = vehicle mean+3SD, 100% = vehicle-minus-blank window | 1,200 tested, 43% active | activity increase over 3SD of controls, % at 10 µM;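 active = signal rise of at least 3 SD above the untreated control mean, in both duplicate wells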;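 also: counter screen of KCNQ2 potentiator hits so any rise reflects channel-independent effects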
KCNQ1 pot spec – tests whether KCNQ2 potentiators also act on human KCNQ1; shares compounds with KCNQ2 pot; CHO KCNQ1 stable, FluxOR thallium flux fluorescence; beyond 3SD, as % of vehicle-control signal; activation over 3SD threshold, % at 10 µM; 1,200 tested, 28% active; AID 2283;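 active = fluorescence ratio rise of at least 3 SD of vehicle wells above their mean, in both replicate wells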;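 also: 0% = vehicle mean plus 3 SD and 100% = vehicle minus unstimulated blank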
KCNQ2 pot confirm – confirmation of rat KCNQ2 potassium channel potentiators. shares compounds with KCNQ2 pot. CHO-KCNQ2 cells, FluxOR thallium flux fluorescence. potentiation, less the hit threshold, % at 10 µM. 1,200 tested, 68% active. AID 2287;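 active = fluorescence ratio rising 3 SD or more over the vehicle control mean in both replicates, plus primary screen hit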;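 also: peak minus minimum thallium fluorescence divided by baseline after K/Tl stimulus; 0% = vehicle mean plus 3 SD and 100% = vehicle minus unstimulated blank difference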
Kir21 spec – mouse Kir2.1 off-target activity of KCNQ2 potentiators | HEK293 Kir2.1, FluxOR thallium flux fluorescence | activity over 3SD threshold, % at 10 µM | shares compounds with KCNQ2 pot | 1,200 tested, 2% active;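 active = fluorescence ratio rise of at least 3 SD above the vehicle-control mean, seen in both replicates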;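 also: 0% = vehicle mean plus 3 SD and 100% = vehicle minus no-stimulus blank window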
KCNQ2 W236L MoA – potentiates the retigabine-insensitive rat KCNQ2 W236L mutant channel. current increase over 3SD of negative controls (%), stronger effect = higher value, % at 25 µM. shares compounds with KCNQ2 pot. CHO KCNQ2-W236L, automated patch clamp current. 940 tested, 10% active;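 active = current increase at least 3 SD of the untreated controls above them in both duplicate recordings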
Active calls of the source: *; i = inactive; x = no result given.

SMILES	KCNQ2 inh	KCNQ2 pot	Kir21 conf inh	HEK293 Tl flux	others
O=S(=O)(c1ccccc1F)N1CCN(CCc2ccccc2)CC1	i	0.33	x	x
O=C(O)c1ccc(NC2=C(Cl)C(=O)c3ccccc3C2=O)cc1	-10*	-10	i	i
CN(C)CCN(Cc1ccccc1)C(=O)[C@H](Cc1ccccc1)N1C(=O)c2ccccc2C1=O	i	0.91	69%*	i
O=C(Cc1ccccc1)Nc1cccc(N2CCCC2)c1	i	6*	i	i	CHO-K1 ctr=-23;KCNQ1 pot spec=-7;KCNQ2 pot confirm=21*;Kir21 spec=-27;KCNQ2 W236L MoA=0.1%*
O=[N+]([O-])c1ccccc1Oc1ccc(Cl)c2cccnc12	i	0.23	x	x
O=C(Nc1nnc(-c2ccccc2)o1)c1cc(Cl)sc1Cl	i	4.4	x	x
Cc1cc(NC(=O)CCC(=O)N(CC(C)C)C(C(=O)NC(C)(C)C)c2ccccc2Cl)no1 (configuration not stated)	i	x	x	x
Oc1ccc(/C=N/Nc2nc(N3CCCCCC3)nc(N3CCCCCC3)n2)c(O)c1	i	x	x	x
Cc1ccc(SCC(=O)Nc2ccc(C(=O)Nc3ccc(O)cc3)cc2)cc1	i	x	x	x
CC1(C)CC(n2c(=S)[nH]c3ccccc3c2=O)CCO1 (configuration not stated)	i	0.74	x	x
COc1ccnc2c1c(=O)n(Cc1ccccc1Cl)c(=O)n2C	i	x	x	x
Cc1ccc(C(=O)NC(=S)N(C)C2CCCCC2)cc1	i	5.7*	i	212%*	CHO-K1 ctr=-37;KCNQ1 pot spec=18*;KCNQ2 pot confirm=31*;Kir21 spec=-20;KCNQ2 W236L MoA=i
CCCc1cc(=O)oc2cc(C)cc(OC(C)C(=O)N[C@@H](Cc3c[nH]c4ccccc34)C(=O)O)c12 (some centres not stated)	i	9.7*	i	i	CHO-K1 ctr=2.7*;KCNQ1 pot spec=-21;KCNQ2 pot confirm=-25;Kir21 spec=-32
COc1cccc2c1Oc1ncccc1N(C(=O)CCC(=O)NCc1ccccc1F)C2	i	x	x	x
Cc1ccc(-c2nnn(C/C(N)=N/O)n2)cc1	i	0.26	x	x
COc1cc(C(=O)N(C)CC2CCN(CCc3cccc(C(F)(F)F)c3)CC2)ccc1C	i	x	x	x
O=C(NCc1ccco1)c1ccccc1-c1ccc(C(F)(F)F)cc1	i	6.1*	i	i	CHO-K1 ctr=-8;KCNQ1 pot spec=23*;KCNQ2 pot confirm=1.0*;Kir21 spec=-39;KCNQ2 W236L MoA=i
COCCn1c(SCC(=O)Nc2sccc2C(N)=O)nnc1-c1ccncc1	i	1.3	x	x
O=C1CSC(c2ccccc2F)N1c1cc(Cl)ccc1O (configuration not stated)	i	1	i	i
O=C(CSc1cccc[n+]1[O-])N1CCc2ccccc21	i	x	x	x
O=C(COn1nnc2ccc(Cl)cc21)Nc1ccc(F)cc1	i	x	x	x
CCCC(=O)OCCNc1cc(Sc2nccn2C)c2nonc2c1[N+](=O)[O-]	i	x	70%*	i
CC(C)N(C(=O)CSc1nc2ccccc2c(=O)[nH]1)C(C)C	i	x	x	x
CCOc1ccc(NC(=O)CN(C)C(=O)c2cccnc2Sc2ccc(Cl)cc2)cc1OCC	i	1.6	x	x
O=C(NC1=NCCS1)c1ccccc1OCc1ccccc1Cl	i	x	x	x
SMILES	KCNQ2 inh	KCNQ2 pot	Kir21 conf inh	HEK293 Tl flux	others
O=C1ON=C(c2ccc(Cl)cc2)/C1=C/c1ccc(O)cc1	-7.4*	-7.4	58%*	i
CC(=O)Nc1cccc(NC(=O)CCCC2CCCCC2)c1	i	1.9	x	x
O=C(CSC1=NS(=O)(=O)c2cc(Cl)ccc2N1)Nc1cccc(F)c1	i	x	x	x
Fc1ccc(NC(=S)Nc2cccnc2)c(F)c1F	i	0.31	x	x
COc1ccccc1CNCc1ccc(OC)c2ccccc12	i	0.16	36%*	i
CCN(CC)C(=O)Cn1cc(C(=O)C(=O)Nc2ccc3c(c2)OCCO3)c2ccccc21	i	x	x	x
Cc1nc2ccccc2n1Cc1ccccc1	i	x	x	x
CC(NC(=O)c1ccncc1)C(C)(C)C (configuration not stated)	i	16*	i	i	CHO-K1 ctr=-15;KCNQ1 pot spec=-18;KCNQ2 pot confirm=-18;Kir21 spec=-39
CCCc1nnc(NC(=O)CCC(=O)NC2CCCCCC2)s1	i	0.69	x	x
Cc1cc(C)c(C)c(OCCNCc2ccccc2)c1	i	x	x	x
CCOC(=O)c1csc(N/N=C2\CCc3ccccc32)n1	i	2.9	x	x
CC(NC(=O)C1CCCCC1)c1ccc2c(c1)OCCO2 (configuration not stated)	i	5.7*	i	i	CHO-K1 ctr=6.0*;KCNQ1 pot spec=39*;KCNQ2 pot confirm=8.5*;Kir21 spec=-17;KCNQ2 W236L MoA=i
O=c1c2c3c(sc2nc(NCCOCCO)n1Cc1ccco1)CCCCC3	i	5.6*	i	i	CHO-K1 ctr=-7;KCNQ1 pot spec=38*;KCNQ2 pot confirm=-11;Kir21 spec=-38;KCNQ2 W236L MoA=6.1%*
O=c1c2ccccc2c(C=NCCCN2CCOCC2)c(O)n1Cc1ccccc1	i	x	64%*	i
CC(=O)c1ccc(NC(=S)NCc2cccnc2)cc1	i	x	x	x
COc1cccc(NS(=O)(=O)c2csc(C(N)=O)c2)c1	i	1.1	x	x
Nc1cc(N)nc(SCC(=O)NCCC2=CCCCC2)n1	i	0.09	x	x
O=C(OCC(=O)N(CCc1ccccc1)Cc1ccccc1)c1cccc(O)c1	i	x	x	x
O=C(Cc1cccs1)NCCS(=O)(=O)N1CCN(c2cccc(Cl)c2)CC1	i	0.54	x	x
CCN(CC)CCN(C(=O)c1ccc2c(c1)CCCC2)c1nc2ccc(C)cc2s1	i	x	x	x
O=C(Nc1nc(=O)c2ccccc2s1)c1ccc(F)cc1	i	5.8*	i	174%*	CHO-K1 ctr=-4;KCNQ1 pot spec=-30;KCNQ2 pot confirm=-12;Kir21 spec=-18
O=C(NCc1cccnc1)C(=O)Nc1ccc2c(c1)OCO2	i	0.38	x	x
Oc1ccccc1N=Nc1ccccc1O	i	7.9*	i	i	CHO-K1 ctr=-11;KCNQ1 pot spec=-10;KCNQ2 pot confirm=-23;Kir21 spec=-32
COc1ccc(N2CCN(C(=O)c3cccnc3SCc3cccc(Br)c3)CC2)cc1	i	1.4	x	x
COc1ccc(CCN2CCCC(CN(C)Cc3cccc(OC)c3)C2)cc1 (configuration not stated)	i	0.89	33%*	i
C/C(=N\NC(=O)C1COc2ccccc2O1)c1ccc(N2CCOCC2)cc1 (configuration not stated)	i	9.2*	i	i	CHO-K1 ctr=26*;KCNQ1 pot spec=-14;KCNQ2 pot confirm=-20;Kir21 spec=-35
